Measurements as given in PubChem BioAssay AID1745847 (National Center for Advancing Translational Sciences (NCATS), 2022).
The whole screen tested about 2,100 compounds, of which about 670 (32%) were called active. Roughly 50% stayed inconclusive and do not appear here. Calls follow the shape of the dose curve; as a rule, active = well fitted inhibition curve with a large enough effect; inconclusive = small, poorly fitted or top-dose-only effect; inactive = no such curve, though single readings can be large or run the other way. The list shows a part of the results.

Test: CMV-Luciferase Counterscreen for Inhibitors of ATXN expression; also: nearly all actives have a fitted effect of over 55% in size
Conditions: HEK-293 CMV-luciferase reporter, luminescence, 24 h; series mostly up to 57.5 µM; activity change, negative = inhibition: at the top concentration
% is scaled to controls: 0 for no effect and ±100 for the full control effect; potency is read from the fitted curve at half-maximal effect.

Compound	Potency	activity change, negative = inhibition
CCOc1cc(C=C(C(=O)OC)C(=O)OC)ccc1OCc1ccc([N+](=O)[O-])cc1	25.1 µM (active)	–
CCCCCn1c(=O)c2ccccc2n2c(CCl)nnc12	25.1 µM (active)	–
CCOc1ccc(OCC)c(NC(=O)Nc2ccc3c(c2)N(C)C(=O)CS3)c1	22.4 µM (active)	–
CCN(CC)c1ccc(/C=C/c2cccc[n+]2C)c(OC)c1	2 µM (active)	–
C=CCc1cccc(/C=N/NC(=O)CCC(=O)Nc2ccc(C)cc2)c1O	8.91 µM (active)	–
Cc1sc2ncnc(NCC(O)c3ccc([N+](=O)[O-])cc3)c2c1C (configuration not stated)	5.62 µM (active)	–
O=C(N/N=C/c1ccccc1O)C1CC(=O)N(c2ccc(Cl)cc2)C1 (configuration not stated)	0.631 µM (active)	–
Cc1ccnn1CC(=O)N/N=C/c1ccc([N+](=O)[O-])s1	15.8 µM (active)	–
Cc1cccc(NC(c2ccc(C)s2)c2ccc3ccc(C)nc3c2O)n1 (configuration not stated)	–	21.1% (inactive)
CCC1(c2ccccc2)ON(c2c(Br)cccc2Br)C1=O (configuration not stated)	17.8 µM (active)	–
COc1ccc(C(=O)c2sc(Nc3ccccc3)nc2N)cc1OC	–	129% (inactive)
Cc1ccc(/C=C2/SC(=S)N(CCCC(=O)Nc3ccc(O)cc3)C2=O)cc1	2 µM (active)	–
Cc1ccc(N=Nc2ccc(O)c3ncccc23)cc1	3.55 µM (active)	–
CCN(CC)CCNc1ccc(CO)c2sc3ccccc3c(=O)c12	17.8 µM (active)	–
Fc1ccc2[nH]c3c(N4CCSCC4)ncnc3c2c1	3.16 µM (active)	–
O=C(COc1ccccc1Cl)Nc1ccc(N2CCN(C(=O)c3ccccc3)CC2)cc1	3.55 µM (active)	–
Cc1ccc(OCC(O)Cn2c(=N)n(CCN3CCCCC3)c3ccccc32)cc1 (configuration not stated)	–	-13.4% (inactive)
Cc1ccc(C(C)C)c(OCc2ccc(C(=O)N/N=C/c3ccc(O)cc3O)cc2)c1	2.51 µM (active)	–
CN(C)CCNC(=O)c1cccc(-c2cnc3c(NC=O)cc(/C=C/c4ccccc4)cn23)c1	–	45.6% (inactive)
O=C(c1ccc(F)cc1F)C1CCN(c2ccc([N+](=O)[O-])cn2)CC1	4.47 µM (active)	–
CCSc1nc2ccccc2n1C(=O)/C=C\c1ccc(OC)c(OC)c1	14.1 µM (active)	–
CCn1cc(C(=O)NCc2cccc(F)c2)c(=O)c2cc(F)c(N3CCN(C(=O)c4ccco4)CC3)cc21	15.8 µM (active)	–

Compound	Potency	activity change, negative = inhibition
Oc1cccc(C(O)CNCc2ccc(-c3ccccc3)cc2)c1 (configuration not stated)	–	-30% (inactive)
CN(C)CCNc1ncnc2c1sc1nc(N3CCOCC3)c3c(c12)CC(C)(C)SC3	–	-18.2% (inactive)
Cn1c(-[n+]2c(-c3ccccc3)cc(-c3ccccc3)cc2-c2ccccc2)nc2c([N+](=O)[O-])cccc21	–	0.1% [at 11.4 µM] (inactive)
N#Cc1ccc(/C=C\c2nccc3c2[nH]c2ccccc23)cc1	–	-24% [at 11.4 µM] (inactive)
O=c1cc(N2CCN(c3ccccc3)CC2)[nH]c(=O)n1C1CCCCC1	–	100% (inactive)
CCOc1ccc(-c2c[n+]3c(n2-c2ccccc2)CCCCC3)cc1	6.31 µM (active)	–
Nc1nc(NCCCN2CCOCC2)nc(Nc2ccccc2F)c1[N+](=O)[O-]	–	-23.9% (inactive)
Cc1cc(C)n(-c2nc(Nc3ccccc3C(F)(F)F)nc(-n3nc(C)cc3C)n2)n1	1.78 µM (active)	–
Cn1c(/C=C/c2ccc(Cl)cc2)c([N+](=O)[O-])c(=O)n(C)c1=O	31.6 µM (active)	–
O=C(Nc1ccc(Cl)c([N+](=O)[O-])c1)c1ccc(NCCCN2CCOCC2)c([N+](=O)[O-])c1	–	1.7% (inactive)
Cc1cccc2sc(N(CCCN(C)C)C(=O)c3ccco3)nc12	–	6.04% (inactive)
NC(=Nc1nc(-c2ccccn2)cc2ccccc12)c1ccccn1	0.0398 µM (active)	–
CCC(=O)NC(c1ccc(Cl)cc1Cl)c1ccc2cccnc2c1O (configuration not stated)	2.24 µM (active)	–
Cc1ccnc(NC(=S)N2CCN(c3cccc(C(F)(F)F)c3)CC2)c1	–	410% (inactive)
N#Cc1c(N)n(C2OC(CO)C(O)C2O)c2ncnc(N)c12 (configuration not stated)	–	-38.9% (inactive)
CN(Cc1cnc2nc(N)nc(N)c2n1)c1ccc(C(=O)N[C@@H](CCC(=O)O)C(=O)O)cc1	0.0063 µM (active)	–
CN[C@H]1C[C@H]2c3[nH]c4ccc(-c5ccc(OC)cc5)cc4c3CCN2C(=O)[C@H]1[C@H](C)O	3.55 µM (active)	–
O=C(NCc1ccco1)c1nc2c(nnn2Cc2ccccc2Cl)c(=O)[nH]1	1.58 µM (active)	–
O=C(Nc1ccc(F)cc1)Nc1cc(OCC(F)(F)F)cc(OCC(F)(F)F)c1	3.98 µM (active)	–
CCCC(=O)Nc1ccc2nc(SCC(=O)N3CCCC3)sc2c1	–	-8.01% (inactive)
COc1ccc(/C=N/NC(=O)c2cccc([N+](=O)[O-])c2)c2ccccc12	–	-1.17% [at 11.4 µM] (inactive)
ClC(Cl)(Cl)c1nc2ccccc2n2nncc12	–	-25.9% [at 11.4 µM] (inactive)

Compound	Potency	activity change, negative = inhibition
CCOC(=O)c1sc2nc(CSc3ccccc3)nc(NCCN(C)C)c2c1C	–	-27.1% (inactive)
Cn1cc(/C=C/c2cc[n+](C)cc2)c2cc(F)ccc21	11.2 µM (active)	–
COc1cccc(OC)c1C(=O)OCC(=O)NC(=O)NCc1ccccc1	–	-4.44% [at 11.4 µM] (inactive)
COc1cc2c3nnc(-c4ccc(F)cc4)c-3cn(Cc3ccc(C)cc3)c2cc1OC	–	16.9% (inactive)
Cc1ccc(C(=O)NNC(=O)CCCN2C(=O)/C(=C/c3ccccc3Cl)SC2=S)cc1	11.2 µM (active)	–
O=C(COc1ccc(F)cc1)N/N=C/c1cccc2cccnc12	2.82 µM (active)	–
COc1ccc(-c2cc(C3CCN(c4ccc(C(C)=O)cc4[N+](=O)[O-])CC3)[nH]n2)cc1	11.2 µM (active)	–
CN(C)c1nc(N/N=C/c2c[nH]c3ccccc23)nc(N2CCOCC2)n1	–	-16.1% [at 11.4 µM] (inactive)
COc1ccc(CC2C(=O)NC(C)C(=O)N(C)C3Cc4ccc(cc4)Oc4cc(ccc4O)CC(C(=O)NC(C)C(=O)NC(C)C(=O)N2C)N(C)C3=O)cc1 (configuration not stated)	0.891 µM (active)	–
COc1ccc(-n2c(-c3ccc(Cl)cc3)c[n+]3c2CCCCC3)cc1	12.6 µM (active)	–
CC(=O)Oc1c(Br)cc(N(C(C)=O)S(=O)(=O)c2ccccc2)c2ccccc12	15.8 µM (active)	–
CC(C)(C)c1ccc(Oc2ccc(N)cc2)cc1	3.98 µM (active)	–
CCCCN1C(=O)/C(=C2/Sc3ccccc3N2C)S/C1=N\c1ncn[nH]1	–	5.62% (inactive)
O=[N+]([O-])c1cc(CN2CCN(c3ccccc3)CC2)c(O)c2ncccc12	7.94 µM (active)	–
COc1cc(/C=C/C(O)=C/C(=O)/C=C/c2ccc(O)cc2)ccc1O	–	-3.01% [at 11.4 µM] (inactive)
COc1ccc(/C=N/Nc2cc(N3CCCC3)nc(N3CCCC3)n2)cc1	–	-17.8% [at 11.4 µM] (inactive)
Cc1ccc(NC(=O)CCC(=O)c2cc(C)sc2C)nc1	–	301% (inactive)
COc1ccccc1N(CC(=O)NCCSCc1ccc(C)cc1)S(=O)(=O)c1ccccc1	22.4 µM (active)	–
O=C(CN1C(=O)c2ccccc2S1(=O)=O)c1ccc(Cl)cc1Cl	1 µM (active)	–
O=C(CSc1n[nH]c(-c2ccccn2)n1)Nc1ccccc1	7.94 µM (active)	–
C=CCn1c(COc2ccccc2)nnc1SC(C)C(=O)N/N=C/c1cc(Cl)ccc1O (configuration not stated)	10 µM (active)	–
Cc1ccc2[nH]c(=O)c(CN(CCCN(C)C)C(=O)Nc3cccc(Cl)c3)cc2c1	–	-29.3% (inactive)

Compound	Potency	activity change, negative = inhibition
Cc1c(Cl)cccc1NC(=O)N1CCCN(c2nc(-c3ccccc3)ns2)CC1	10 µM (active)	–
OCCN(Cc1ccccc1)CC(O)COc1ccc(-c2ccccc2)cc1 (configuration not stated)	–	-22.7% (inactive)
Cc1cc(C)c2nc(NNC(=O)c3cc(-c4cccs4)nc4ccccc34)sc2c1	2.82 µM (active)	–
O=C(N/N=C/c1ccccc1O)c1cccc(C(F)(F)F)c1	0.501 µM (active)	–
Oc1c(CN2CCOCC2)cc(COCc2ccccc2)c2cccnc12	3.55 µM (active)	–
COc1cccc(CN(C)C(=O)CNC(=O)c2ccc(-c3ccccc3)cc2)c1OC	5.01 µM (active)	–
CCN(CC)CCNc1ccnc2cc(Cl)ccc12	–	-15.4% [at 11.4 µM] (inactive)
CCOC(=O)[C@H]1[C@H]2COc3ccc(OC)cc3[C@@H]2N2C(=O)c3cc(OC)c(OC)cc3NC(=O)[C@@]12C	–	6.45% [at 11.4 µM] (inactive)
S=C(NCc1cccnc1)Nc1ccc(Oc2ccc(Cl)cc2)cc1	10 µM (active)	–
C=CCc1cccc(/C=N/NC(=O)c2ccccc2Br)c1O	10 µM (active)	–
N#C/C(=C\Nc1ccc2cn[nH]c2c1)c1nc(-c2ccc(Cl)cc2)cs1	–	11% [at 11.4 µM] (inactive)
Cc1cnc(NC(=O)C2CC(=O)N(c3cccc(Cl)c3)C2)s1 (configuration not stated)	–	51.5% [at 11.4 µM] (inactive)
Cc1cc(C2=NNC(=NC3CC3)SC2)c(C)n1-c1ccccc1F	0.631 µM (active)	–
COc1ccc([C@@]2(C(C)C)ON(c3ccccc3C(F)(F)F)C2=O)cc1	–	-27.1% [at 11.4 µM] (inactive)
O=C(c1ccc(-c2nnc(Nc3cccc(Cl)c3)c3ccccc23)cc1)N1C[C@H]2C[C@H](C1)c1cccc(=O)n1C2	–	46% [at 11.4 µM] (inactive)
O=C(CSc1nnnn1-c1ccccc1)Nc1nsc(-c2ccccc2)n1	–	-0.699% (inactive)
Cn1c(=O)c2c(nc(SCCN3CCOCC3)n2Cc2cccc3ccccc23)n(C)c1=O	–	-18.8% [at 11.4 µM] (inactive)
NS(=O)(=O)c1ccc(N2N=C(c3ccccc3)CC2c2cccc(Br)c2)cc1 (configuration not stated)	17.8 µM (active)	–
O=C(CN1C(=O)c2ccccc2S1(=O)=O)N1CCc2ccccc21	0.224 µM (active)	–
CC[C@H]1CN2CCc3cc(OC)c(OC)cc3C2C[C@@H]1C[C@H]1NCCc2cc(OC)c(OC)cc21 (some centres not stated)	1.12 µM (active)	–
Oc1c(C(Nc2ccccn2)c2cccnc2)cc(Cl)c2cccnc12 (configuration not stated)	12.6 µM (active)	–
